Results published in PubChem BioAssay (Tox21).
Inconclusive results are not listed. The source made the active and inactive calls. Unless noted, calls come from the whole dose curve; as a rule, active = well fitted curve in the direction sought with a large enough effect in the repeat runs; inconclusive = weak or mixed curves; inactive = no such curve, though single readings can be large; an effect the other way counts as inactive or inconclusive.

Legend:
[1] = qHTS RealTime-Glo MT Cell Viability Assay in HEK293 cells - 8 hour (AID 1224887); note: top concentration of the series differs between compounds; nearly all actives have a fitted effect of over 50% in size
Method in brief: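 Real-time viability in HEK293: signal arises when living cells convert a prosubstrate for NanoLuc in the medium, so luminescence tracks viable cell number. Compound (23 nL, DMSO) added 5 h post-seeding; kinetic reads at 0–40 h, 37 C.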

[2] = A CellTox Green Cytotoxicity Assay to monitor cytotoxicity in HEK293 cells - 16 hour (AID 1224888); note: nearly all actives have a fitted effect of over 35% in size
Method in brief: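 Cells (HEK293, 600/well) and dye reagent are dispensed together. After 5 h at 37 C, 23 nL compound is pinned in. Plates stay at 37 C for 40 h with fluorescence read at 0h, 8h, 16h, 24h, 32h and 40h.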

[3] = qHTS RealTime-Glo MT Cell Viability Assay in HepG2 cells - 0 hour (AID 1224889); note: nearly all actives have a fitted effect of over 50% in size
Method in brief: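 HepG2 cells were seeded at 600 cells/well together with NanoLuc luciferase and a cell-permeant prosubstrate, preincubated 5 h at 37 C/5% CO2, then pin-dosed with compounds in DMSO. Nonlytic luminescence from viable cells was read at each time point.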

[4] = A CellTox Green Cytotoxicity Assay to monitor cytotoxicity in HepG2 cells - 8 hour (AID 1224890); note: nearly all actives have a fitted effect of over 45% in size
Method in brief: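 Cells and non-lytic dye reagent are dispensed together (600 HepG2 cells/well) and incubated 5 h before DMSO compound transfer. Kinetic fluorescence is then recorded in the same wells during 40 h at 37 C.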

[5] = qHTS assay to identify small molecule antagonists of the estrogen receptor alpha (ER-alpha) signaling pathway using the BG1 cell line in the presence of 0.1 nM 17-beta-estradiol - cell viability counter screen (AID 1259241); note: nearly all actives have a fitted effect of over 40% in size
Method in brief: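 VM7Luc4E2 cells (endogenous full-length ER-alpha, 4xERE-luciferase), cultured 5 days in charcoal-stripped serum, exposed to compounds with 0.1 nM 17beta-estradiol (final) for 22 hr at 37C. Viability read in same wells as live-cell protease fluorescence after 30 min.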

[6] = qHTS assay to identify small molecule antagonists of the androgen receptor (AR) signaling pathway using the MDA cell line in the presence of 0.5 nM R1881 - cell viability counter screen (AID 1259242); note: nearly all actives have a fitted effect of over 45% in size
Method in brief: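 Steps: plate MDA-kb2 cells, rest 5 hr at 37C without CO2; pin in compounds in DMSO; add R1881 to 0.5 nM final; incubate 16 hr; add CellTiter-Fluor, 30 min; read fluorescence.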

[7] = target: Estrogen receptor (Homo sapiens) (UniProt P03372); assay: qHTS assay to identify small molecule antagonists of the estrogen receptor alpha (ER-alpha) signaling pathway using the BG1 cell line in the presence of 0.1 nM 17-beta-estradiol (AID 1259244); note: nearly all actives have a fitted effect of over 50% in size
Sequence of Estrogen receptor (Homo sapiens) (P03372 whole entry, looked up): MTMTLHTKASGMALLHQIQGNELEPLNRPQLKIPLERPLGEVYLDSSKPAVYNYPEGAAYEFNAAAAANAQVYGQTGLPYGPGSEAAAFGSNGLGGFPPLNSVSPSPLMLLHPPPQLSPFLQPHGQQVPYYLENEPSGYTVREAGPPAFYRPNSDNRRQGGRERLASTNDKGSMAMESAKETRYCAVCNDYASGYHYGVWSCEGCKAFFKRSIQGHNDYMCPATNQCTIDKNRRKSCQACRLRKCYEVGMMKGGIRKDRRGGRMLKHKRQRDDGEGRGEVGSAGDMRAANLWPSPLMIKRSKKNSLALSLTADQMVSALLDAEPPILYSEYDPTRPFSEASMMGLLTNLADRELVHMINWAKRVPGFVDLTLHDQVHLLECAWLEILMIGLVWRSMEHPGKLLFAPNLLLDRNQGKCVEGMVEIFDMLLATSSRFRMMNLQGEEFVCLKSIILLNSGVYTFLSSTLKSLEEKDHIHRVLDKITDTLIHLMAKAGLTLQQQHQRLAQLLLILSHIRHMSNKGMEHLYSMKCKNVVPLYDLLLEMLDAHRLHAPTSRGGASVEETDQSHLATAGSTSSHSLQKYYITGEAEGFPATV
Method in brief: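 Antagonist mode: compounds in DMSO are pinned onto VM7Luc4E2 reporter cells, 0.1 nM final 17beta-estradiol is added, and after 22 h at 37C luciferase luminescence is measured with ONE-Glo.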

[8] = qHTS assay to identify small molecule HDAC inhibitors (AID 1259364);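 note: wild-type HCT-116 cells with endogenous class I/II HDAC activity; top concentration of the series differs between compounds; nearly all actives have a fitted effect of over 45% in size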
Method in brief: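 Cells (HCT-116, wild type) are seeded at 1,500 per well, incubated overnight, treated with compound in DMSO for 2 hr, then developed with HDAC-Glo I/II reagent for 30 min at room temperature.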

[9] = qHTS assay to identify small molecule HDAC inhibitors - cell viability counter screen (AID 1259365); note: series mostly up to about 92 µM; nearly all actives have a fitted effect of over 50% in size
Method in brief: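 Wild-type HCT-116 cells, 1,500/well, cultured overnight, then compound-treated 2 h at 37 C. Viability measured as ATP luminescence with CellTiter-Glo after 30 min at room temperature.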

[10] = qHTS assay to identify small molecule agonists of the sonic hedgehog signaling (Shh) pathway - cell viability counter screen (AID 1259366); note: nearly all actives have a fitted effect of over 50% in size
Method in brief: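 NIH/3T3-derived Gli1-Luc reporter cells, 2,000 per well, received compound after 4 h and were treated about 23 h at 37C. Viability measured in the same wells by CellTiter-Fluor fluorescence after 1 h.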

[11] = qHTS assay to identify small molecule agonists of the sonic hedgehog signaling (Shh) pathway (AID 1259368; calls by dose curve;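 note: NIH/3T3-derived 3T3Gli1-Luc cells carrying a stable Gli1-driven firefly luciferase reporter; series mostly up to about 92 µM; nearly all actives have a fitted effect of over 15% in size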)
Method in brief: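 Cells of a mouse NIH/3T3 clone stably expressing luciferase under the Gli1 transcriptional response element are exposed to test chemicals for 24 hr at 37 C. Pathway activation is detected as a rise in luminescence.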

[12] = qHTS assay to identify small molecule antagonists of the sonic hedgehog signaling (Shh) pathway (AID 1259369; calls by dose curve; note: nearly all actives have a fitted effect of over 45% in size)
Method in brief: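 Cells are plated and held 4hr at 37 C, compounds (DMSO) are pinned in, conditioned medium is added to stimulate the pathway, and after 24hr luciferase reagent is added for 30min before luminescence is read.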

[13] = target: Estrogen receptor beta (Homo sapiens) (UniProt Q92731); assay: qHTS assay to identify small molecule agonists of the estrogen receptor beta (ER-beta) signaling pathway (AID 1259377; active = well fitted activation curve with a large enough effect in the signal ratio in the repeat runs, not every such curve was filed as active; the % refers to the signal ratio)
Sequence of Estrogen receptor beta (Homo sapiens) (Q92731 whole entry, looked up): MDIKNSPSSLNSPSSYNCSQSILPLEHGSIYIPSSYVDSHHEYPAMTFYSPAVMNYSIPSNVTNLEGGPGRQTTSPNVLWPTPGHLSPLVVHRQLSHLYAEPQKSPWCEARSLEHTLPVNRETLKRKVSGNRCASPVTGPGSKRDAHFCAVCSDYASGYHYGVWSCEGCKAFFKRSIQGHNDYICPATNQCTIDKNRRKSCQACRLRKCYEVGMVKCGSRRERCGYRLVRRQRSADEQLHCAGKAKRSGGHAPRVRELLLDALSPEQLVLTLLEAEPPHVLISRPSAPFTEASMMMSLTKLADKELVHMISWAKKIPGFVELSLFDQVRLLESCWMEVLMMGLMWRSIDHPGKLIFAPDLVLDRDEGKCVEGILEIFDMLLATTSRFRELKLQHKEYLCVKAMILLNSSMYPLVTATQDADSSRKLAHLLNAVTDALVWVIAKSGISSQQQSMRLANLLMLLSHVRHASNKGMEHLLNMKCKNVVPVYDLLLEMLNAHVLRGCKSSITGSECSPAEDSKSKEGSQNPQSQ
Method in brief: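 ER-beta-UAS-bla HEK293T cells in medium with 2% charcoal-stripped FBS were exposed to compounds for 16 h at 37C. Beta-lactamase reporter activity was read as fluorescence after 2 h with LiveBLAzer B/G FRET substrate at room temperature.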

[14] = qHTS assay to identify small molecule agonists of the androgen receptor (AR) signaling pathway in the presence of an antagonist - cell viability counter screen (AID 1259379);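 note: MDA-kb2 human breast cancer cells carrying an MMTV luciferase reporter; series mostly up to about 92 µM; nearly all actives have a fitted effect of over 25% in size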
Method in brief: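 Cytotoxicity is assessed by CellTiter-Fluor in MDA-kb2 cells carrying an MMTV-driven luciferase reporter. Cells receive 3.0uM nilutamide plus compounds at 15 concentrations and incubate 16 hr at 37C without CO2 before fluorescence reading.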

[15] = qHTS assay to identify small molecule agonists of the estrogen receptor beta (ER-beta) signaling pathway - cell viability counter screen (AID 1259380); note: nearly all actives have a fitted effect of over 30% in size
Method in brief: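 Cytotoxicity is measured in parallel with the reporter screen: after 16 hr compound exposure at 37C and a 2 hr LiveBLAzer step, CellTiter-Glo is added to the same ER-beta-UAS-bla HEK293T wells and luminescence read after 30 min.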

[16] = qHTS assay to identify small molecule phospholipidosis (PLD) inducers (AID 1259344; active = well fitted curve in the direction sought with a large enough effect; an effect the other way counts as inactive or inconclusive)
Method in brief: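 Accumulated phospholipid, stained red by LipidTOX during 24 h compound treatment of HepG2 cells at 37 C, is quantified from images as pit number and intensity, normalised per cell using Hoechst-stained nuclei.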

[17] = qHTS assay to identify small molecule antagonists of the sonic hedgehog signaling (Shh) pathway - cell viability counter screen (AID 1259367); note: nearly all actives have a fitted effect of over 55% in size
Method in brief: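 CellTiter-Fluor signal in conditioned medium-stimulated 3T3 Gli1-Luc cells, 23 hr compound exposure, 37C.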

[18] = target: Estrogen receptor beta (Homo sapiens) (UniProt Q92731); assay: qHTS assay to identify small molecule antagonists of the estrogen receptor beta (ER-beta) signaling pathway (AID 1259378; active = well fitted inhibition curve with a large enough effect in the signal ratio in the repeat runs, not every such curve was filed as active; the % refers to the signal ratio)
Method in brief: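 Antagonist mode: compounds added to beta-lactamase reporter HEK293T ER-beta-UAS cells stimulated with E2 (1nM final), 16 hr at 37C. LiveBLAzer B/G FRET substrate, 2 hours room temperature, fluorescence read-out.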

[19] = target: Androgen receptor (Homo sapiens) (UniProt P10275); assay: qHTS assay to identify small molecule antagonists of the androgen receptor (AR) signaling pathway using the MDA cell line in the presence of 0.5 nM R1881 (AID 1259243); note: nearly all actives have a fitted effect of over 50% in size
Sequence of Androgen receptor (Homo sapiens) (P10275 whole entry, looked up): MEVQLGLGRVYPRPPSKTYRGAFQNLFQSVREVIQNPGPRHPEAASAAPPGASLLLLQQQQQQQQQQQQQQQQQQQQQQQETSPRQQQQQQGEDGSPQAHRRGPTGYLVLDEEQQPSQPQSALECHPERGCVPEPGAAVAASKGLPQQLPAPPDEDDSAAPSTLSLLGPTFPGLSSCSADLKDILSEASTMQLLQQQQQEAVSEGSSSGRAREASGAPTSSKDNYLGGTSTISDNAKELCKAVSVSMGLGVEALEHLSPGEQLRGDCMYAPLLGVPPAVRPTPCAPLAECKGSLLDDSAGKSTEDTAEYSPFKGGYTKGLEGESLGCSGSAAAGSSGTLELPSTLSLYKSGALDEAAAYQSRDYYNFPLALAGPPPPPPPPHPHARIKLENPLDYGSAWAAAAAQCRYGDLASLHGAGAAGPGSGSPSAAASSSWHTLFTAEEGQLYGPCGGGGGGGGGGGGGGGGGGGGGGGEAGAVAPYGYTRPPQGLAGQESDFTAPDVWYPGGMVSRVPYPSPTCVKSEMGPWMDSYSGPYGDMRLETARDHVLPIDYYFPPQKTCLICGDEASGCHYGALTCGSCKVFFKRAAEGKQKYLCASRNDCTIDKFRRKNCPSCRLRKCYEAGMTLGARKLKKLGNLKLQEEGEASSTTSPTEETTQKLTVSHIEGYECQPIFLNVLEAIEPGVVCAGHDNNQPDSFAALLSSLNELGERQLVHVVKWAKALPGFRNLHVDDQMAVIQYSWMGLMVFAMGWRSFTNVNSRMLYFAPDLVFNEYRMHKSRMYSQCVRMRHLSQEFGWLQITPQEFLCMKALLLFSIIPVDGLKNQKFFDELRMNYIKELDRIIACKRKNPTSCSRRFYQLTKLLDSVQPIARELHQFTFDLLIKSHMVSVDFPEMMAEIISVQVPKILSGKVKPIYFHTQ
Method in brief: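 Stably transfected MDA-kb2 cells express luciferase from an MMTV promoter bearing both AR and GR response elements. Compounds plus 0.5 nM R1881 (final) were incubated 16 hr at 37C without CO2, then luminescence measured.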

Measured: Potency

CC(CC(=O)O)CC(C)(C)C (stereo not drawn)
inactive: [1] | [2] | [3] | [4] | [5] | [6] | [7] | [8] | [9] | [10] | [11] | [12] | [13] | [14] | [15]

CCCCCC1Nc2cc(C(F)(F)F)c(S(N)(=O)=O)cc2S(=O)(=O)N1 (stereo not drawn)
inactive: [1] | [2] | [3] | [4] | [5] | [6] | [16] | [8] | [9] | [10] | [17] | [12] | [13] | [18] | [14] | [15]

CCOC(=O)CCCCCCCCC(=O)OCC
inactive: [1] | [2] | [4] | [5] | [6] | [8] | [9] | [10] | [17] | [11] | [12] | [14] | [15]

O=C(COCCOCCOCC(=O)Nc1c(I)cc(I)c(C(=O)O)c1I)Nc1c(I)cc(I)c(C(=O)O)c1I
inactive: [1] | [2] | [4] | [5] | [6] | [7] | [16] | [8] | [9] | [10] | [17] | [11] | [12] | [13] | [18] | [14] | [15]

CCCCOC(=O)C(C)OC(=O)CCC (stereo not drawn)
inactive: [1] | [2] | [3] | [5] | [6] | [7] | [8] | [9] | [10] | [17] | [11] | [13] | [14] | [15]

C[C@H](CCC(=O)NCC(=O)O)[C@H]1CC[C@H]2[C@@H]3[C@H](O)C[C@@H]4C[C@H](O)CC[C@]4(C)[C@H]3C[C@H](O)[C@]12C
inactive: [1] | [2] | [3] | [4] | [5] | [6] | [8] | [9] | [10] | [17] | [13] | [18] | [14] | [15]

CCCCC(CC)COC(=O)c1ccccc1 (stereo not drawn)
inactive: [2] | [5] | [6] | [7] | [8] | [9] | [10] | [17] | [11] | [12] | [13] | [18] | [14] | [15]

CCCCCCCCCCCCCC(=O)OC
inactive: [1] | [2] | [3] | [5] | [6] | [19] | [7] | [8] | [9] | [10] | [17] | [11] | [12] | [13] | [18] | [14] | [15]

CC(=O)OC(C(=O)c1ccccc1)c1ccccc1 (stereo not drawn)
inactive: [2] | [3] | [5] | [6] | [19] | [7] | [8] | [9] | [10] | [13] | [18] | [14] | [15]
